Measured values taken from PubChem BioAssay.
Active and inactive are the calls of the source. How the calls were made is not given here.

assay: inhibition of 3D7 malaria parasite growth – strain 3D7 (AID 2306);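 further: 0% = DMSO wells and 100% = chloroquine plus artemisinin control wells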; conditions: P. falciparum 3D7 erythrocytic growth, LDH absorbance, 72 h; at 2 µM; stronger effect = higher value

Row | Structure (SMILES) | growth inhibition
1 | Clc1ccc(-c2cc3c(NCc4ccncc4)nccc3s2)cc1 | 98% (active)
2 | CCN(CC)CCN(Cc1ccc(-c2ccc(C(F)(F)F)cc2)cc1)C(=O)Cn1c(SCc2ccc(F)cc2)cc(=O)c2ccccc21 | 101% (active)
3 | O=C(Nc1ccccc1)N(Cc1ccccc1-c1cccc(CNCCc2ccccc2)c1)C1CCN(Cc2ccccc2)CC1 | 100% (active)
4 | Cc1ccccc1N1CCN(c2ccc(C(=O)Nc3ccccc3)cc2)CC1 | 89% (active)
5 | CN1CCN(CCCN(Cc2cccc(-c3ccc(CNCc4ccc5c(c4)OCO5)cc3)c2)C(=O)CCC2CCCC2)CC1 | 98% (active)
6 | Fc1ccc2nc(-c3cccc(-c4ccc(CNCc5ccccc5)cc4)c3)[nH]c2c1 | 102% (active)
7 | COc1cc(Cl)c(C)cc1N(Cc1ccccc1-c1ccccc1)S(=O)(=O)c1ccc(C(F)(F)F)cc1 | 90% (active)
8 | COc1cc(NCC(C)CNCc2cn(Cc3ccccc3)c3ccccc23)nc2ccccc12 (configuration not stated) | 90% (active)
9 | O=S(=O)(c1cccc(Br)c1)N1CCCCC(c2ccc(C(F)(F)F)cc2)=N1 | 91% (active)
10 | COCc1nc(N)nc(N)c1-c1ccc(Cl)c(Cl)c1 | 84% (active)
11 | O=C(NCCCCN1CCC(c2ccc3c(c2OCC2CC2)CCCC3)CC1)c1ccc(NC(=O)c2ccc(Cl)cc2)cc1 | 101% (active)
12 | Cc1ccc(-c2nnc3c4ccccc4c(C)nn23)cc1S(=O)(=O)N1CCN(CCO)CC1 | 85% (active)
13 | COc1ccc(Nc2nccc(N3CCC(NC(=O)Nc4cc(C)ccc4C)C3)n2)cc1 (configuration not stated) | 91% (active)
14 | O=c1ccc2ncc(Cl)c3c2n1CC3CN1CCC(NCc2cc3c(cn2)OCCO3)CC1 (configuration not stated) | 96% (active)
15 | CC(=O)c1sc(Cc2nc3ccccc3s2)nc1C | 94% (active)
16 | CCN1CCN(c2ccc(Nc3ccnc4ccc(Br)cc34)cc2)CC1 | 98% (active)
17 | O=C(NCC1Cc2cc(Oc3ccccc3)ccc2O1)c1ccc([N+](=O)[O-])o1 (configuration not stated) | 88% (active)
18 | CCN(CC)CCN(Cc1ccc(-c2ccc(C(F)(F)F)cc2)cc1)C(=O)c1ccc(-c2ccc(NC(=O)OC)cc2C)cc1 | 93% (active)
19 | COc1ccc(CNCCc2cccs2)cc1-c1cccc(S(=O)(=O)NCCN2CCCC2)c1 | 98% (active)

Row | Structure (SMILES) | growth inhibition
20 | O=C(Nc1ccc(-c2cccc(-c3nc4ccc(C(F)(F)F)cc4[nH]3)c2)cc1)Nc1ccc(Cl)c(Cl)c1 | 98% (active)
21 | CCN(CC)CCN(Cc1ccc(-c2ccc(C(F)(F)F)cc2)cc1)C(=O)Cn1c(CCC2CCCCC2)nc(=O)c2ccccc21 | 87% (active)
22 | CC(Oc1ccc(NC(=O)c2cccs2)cc1)C(=O)c1ccc(Cl)cc1 (configuration not stated) | 92% (active)
23 | CC(=O)Nc1ccc(C(=O)Nc2ccc(-c3cccc(-c4nc5c(C)cccc5[nH]4)c3)cc2)cn1 | 99% (active)
24 | COc1ccc(-c2ccc(CNC(=O)c3ccc(C#N)cc3)c(F)c2)cc1CN1CCCN(C)CC1 | 90% (active)
25 | CC1CN(C(=O)c2sc3ccccc3c2Cl)CC(C)O1 (configuration not stated) | 101% (active)
26 | COc1ccc2nccc([C@@H](O)CN3CCC(NCc4ccc(OC)c(NC(C)=O)c4)CC3)c2c1 | 90% (active)
27 | COc1ccc(Nc2nc(C)cc(NC3CCCC3)n2)cc1 | 98% (active)
28 | COc1cc2nc(NCCc3ccccc3)nc(NCc3cc(C)no3)c2cc1OC | 99% (active)
29 | c1ccc2c(C3CCN(CCCCOc4ccc5c(c4)CCN(C4CCC4)CC5)CC3)c[nH]c2c1 | 102% (active)
30 | Cc1cc(N[C@@H](Cc2ccccc2)C(=O)NCCCOC(C)C)nc(NCC2CCCCC2)n1 | 94% (active)
31 | COc1ccc(C(=O)CCC(=O)N(Cc2ccc(-c3ccc(CNCc4cccnc4)cn3)cc2)C2CCN(Cc3ccccc3)CC2)cc1F | 94% (active)
32 | O=[N+]([O-])c1cc2c(cc1C=NNc1nc(Nc3ccccc3)nc(Nc3ccccc3)n1)OCO2 | 98% (active)
33 | Cc1cccc2[nH]c(-c3cccc(-c4cccc(CN5CCN(c6ccncc6)CC5)c4)c3)nc12 | 102% (active)
34 | CC(C)CCn1c(Sc2ccc(C#N)c([N+](=O)[O-])c2)nnc1-c1cccc(Cl)c1 | 96% (active)
35 | O=C(Nc1ccc(-c2cccc(-c3nc4ccccc4[nH]3)c2)cc1)Nc1ccc(Cl)c(Cl)c1 | 101% (active)
36 | O=C(/C=C/c1ccc(Cl)c(Cl)c1)NCCCCCCN1CCCN(C(=O)Nc2ccc(C(F)(F)F)cc2)CC1 | 100% (active)
37 | O=C(N[C@@H](Cc1ccccc1)C(=O)NC1CCCc2ccccc21)c1ccc(O)c(-c2ccc(Cl)c(Cl)c2)c1 (some centres not stated) | 97% (active)
